According to PubChem BioAssay (EPA / NIEHS):
Calls of active or inactive are those of the source. Rule for the calls: active = hit-call score of the fitted dose curve at least 0.9, where 1 is the maximum; inactive = score below 0.9.

What was measured:
Conditions in all cases: mRNA level, 48 h; actives raise or lower the signal
[1] = read-out: Ezrin (EZR), EZR (gene 7430); test: LTEA_HepaRG_EZR: Life Technologies and Expression Analysis (LTEA) Assay for Ezrin (EZR) using HepaRG (AID 2283491)
Summary of the method: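 HepaRG, 48 h chemical exposure, 8-pt half-log series from 100 uM, 0.5% DMSO vehicle, duplicates. Read-out: EZR mRNA by TaqMan qRT-PCR (Fluidigm array), housekeeping-normalized; bidirectional curve fit vs DMSO baseline.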

[2] = read-out: Cytochrome P450 3A7 (Homo sapiens) (UniProt P24462); test: LTEA_HepaRG_CYP3A7: Life Technologies and Expression Analysis (LTEA) Assay for CYP3A7 using HepaRG (AID 2283492)
Summary of the method: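 CYP3A7 transcript levels were read by TaqMan qRT-PCR on Fluidigm arrays after 48 h chemical exposure of human HepaRG cells, with housekeeping-gene normalisation. Eight half-log concentrations up to 100 uM in 0.5% DMSO were tested in duplicate.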

CYP3A5 (gene 1577) = test: LTEA_HepaRG_CYP3A5: Life Technologies and Expression Analysis (LTEA) Assay for CYP3A5 using HepaRG (AID 2283493)
Summary of the method: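 HepaRG cells, plated 48 h then in serum-free induction medium, dosed in duplicate for 48 h with eight half-log concentrations up to 100 uM in 0.5% DMSO. Gene mRNA by Fluidigm TaqMan qRT-PCR, normalized to ACTB, GAPDH, POLR2A.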

[3] = read-out: Fatty Acid-Binding Protein 1 (FABP1), FABP1 (gene 2168); test: LTEA_HepaRG_FABP1: Life Technologies and Expression Analysis (LTEA) Assay for Fatty Acid-Binding Protein 1 (FABP1) using HepaRG (AID 2283494)
Summary of the method: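 HepaRG, 48 h post-plating switched to serum-free induction medium, then dosed 48 h (duplicate, 8 pts, ≤100 uM, 0.5% DMSO). RNA → Fluidigm TaqMan qRT-PCR, FABP1 normed to ACTB/GAPDH/POLR2A. Bidirectional curve fit vs DMSO.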

[4] = read-out: Cytochrome P450 4A22 (Homo sapiens) (UniProt Q5TCH4); test: LTEA_HepaRG_CYP4A22: Life Technologies and Expression Analysis (LTEA) Assay for Cytochrome P450 4A22 (CYP4A22) using HepaRG (AID 2283495)
Summary of the method: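 HepaRG, 48 h post-plating -> serum-free induction medium; dosed 48 h, duplicate, 8 conc. (100 uM top, half-log), 0.5% DMSO. Readout: CYP4A22 mRNA by qRT-PCR, ACTB/GAPDH/POLR2A normalization; gain/loss fit relative to DMSO.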

[5] = read-out: Cytochrome P450 7A1 (Homo sapiens) (UniProt P22680); test: LTEA_HepaRG_CYP7A1: Life Technologies and Expression Analysis (LTEA) Assay for Cytochrome P450 7A1 (CYP7A1) using HepaRG (AID 2283496)
Summary of the method: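 HepaRG cells plated 48 h, then switched to serum-free induction medium and exposed in duplicate for 48 h to 8-point half-log series from 100 uM in 0.5% DMSO. CYP7A1 mRNA by qRT-PCR (TaqMan), normalized to ACTB/GAPDH/POLR2A; bidirectional fit versus DMSO.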

[6] = read-out: Glutathione S-Transferase (GSTA2), GSTA2 (gene 2939); test: LTEA_HepaRG_GSTA2: Life Technologies and Expression Analysis (LTEA) Assay for Glutathione S-Transferase (GSTA2) using HepaRG (AID 2283497)
Summary of the method: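 HepaRG, 48 h dosing, 8-pt half-log CRC from 100 uM, 0.5% DMSO vehicle, n=2; RNA → Fluidigm TaqMan qRT-PCR; GSTA2 vs ACTB/GAPDH/POLR2A; gain/loss fit vs DMSO.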

[7] = read-out: Glutamate-cysteine ligase catalytic (GCLC), GCLC (gene 2729); test: LTEA_HepaRG_GCLC: Life Technologies and Expression Analysis (LTEA) Assay for Glutamate-cysteine ligase catalytic (GCLC) using HepaRG (AID 2283498)
Summary of the method: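 Read-out is GCLC transcript level by Fluidigm-based TaqMan qRT-PCR, normalized to three housekeeping genes and fitted in both directions relative to 0.5% DMSO. Human HepaRG cells received chemicals for 48 h, up to 100 uM.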

[8] = read-out: growth arrest and DNA damage 45 (GADD45G), GADD45G (gene 10912); test: LTEA_HepaRG_GADD45G: Life Technologies and Expression Analysis (LTEA) Assay for growth arrest and DNA damage 45 (GADD45G) using HepaRG (AID 2283499)
Summary of the method: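 HepaRG, 48 h exposure, top 100 uM, half-log 8-point series, 0.5% DMSO vehicle, duplicates. Readout: GADD45G transcript by qRT-PCR (Fluidigm array), housekeeping-normalised (ACTB/GAPDH/POLR2A). Bidirectional curve fit vs DMSO baseline.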

[9] = read-out: Glutathione S-transferase M3 (GSTM3), GSTM3 (gene 2947); test: LTEA_HepaRG_GSTM3: Life Technologies and Expression Analysis (LTEA) Assay for Glutathione S-transferase M3 (GSTM3) using HepaRG (AID 2283501)
Summary of the method: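 qRT-PCR read-out of GSTM3 transcript, normalized to three housekeeping genes, from human HepaRG cells after 48 h chemical exposure. Eight-point half-log series, top 100 uM, 0.5% DMSO vehicle; gain or loss fitted relative to DMSO baseline.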

[10] = read-out: Heat shock 70 kDa protein 1 (HSPA1A), gene 3303; test: LTEA_HepaRG_HSPA1A: Life Technologies and Expression Analysis (LTEA) Assay for Heat shock 70 kDa protein 1 (HSPA1A) using HepaRG (AID 2283502)
Summary of the method: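 Human HepaRG cells in serum-free induction medium were exposed in duplicate for 48 h to 8 half-log concentrations, highest 100 uM, in 0.5% DMSO. HSPA1A mRNA read by TaqMan qRT-PCR, normalized to ACTB, GAPDH, POLR2A, fitted bidirectionally against DMSO.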

[11] = read-out: Hypoxia-inducible factor 1-alpha (Homo sapiens) (UniProt Q16665); test: LTEA_HepaRG_HIF1A: Life Technologies and Expression Analysis (LTEA) Assay for Hypoxia-inducible factor 1 (HIF1A) Trancription factor using HepaRG (AID 2283503)
Summary of the method: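 Differentiated HepaRG cells in serum-free induction medium exposed 48 h, in duplicate, to 8-point half-log series from 100 uM in 0.5% DMSO. HIF1A mRNA measured by TaqMan qRT-PCR, normalized to ACTB/GAPDH/POLR2A, fitted bidirectionally versus DMSO.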

[12] = read-out: 3-Hydroxy-3-Methylglutaryl-CoA Synthase 2 (HMGCS2), HMGCS2 (gene 3158); test: LTEA_HepaRG_HMGCS2: Life Technologies and Expression Analysis (LTEA) Assay for 3-Hydroxy-3-Methylglutaryl-CoA Synthase 2 (HMGCS2) using HepaRG (AID 2283504)
Summary of the method: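 qRT-PCR read-out of HMGCS2 transcript, normalised to three housekeeping genes, in HepaRG cells after 48 h chemical exposure. Eight-point curves from 100 uM, half-log dilutions, 0.5% DMSO vehicle; gain or loss fitted relative to DMSO baseline.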

HGF (gene 3082) = test: LTEA_HepaRG_HGF: Life Technologies and Expression Analysis (LTEA) Assay for Hepatocyte Growth Facto (HGF) using HepaRG (AID 2283505)
Summary of the method: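 HepaRG, 48 h dosing, 8-pt half-log series from 100 uM in 0.5% DMSO, duplicates. Readout: TaqMan qRT-PCR of HGF mRNA, housekeeping-normalized; bidirectional curve fit vs DMSO baseline.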

[13] = read-out: Insulin Like Growth Factor 1 (IGF1), IGF1 (gene 3479); test: LTEA_HepaRG_IGF1: Life Technologies and Expression Analysis (LTEA) Assay for Insulin Like Growth Factor 1 (IGF1) using HepaRG (AID 2283506)
Summary of the method: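 Differentiated HepaRG cells in serum-free induction medium, exposed 48 h in duplicate to 8 half-log concentrations up to 100 uM in 0.5% DMSO. IGF1 mRNA by Fluidigm qRT-PCR, normalised to ACTB, GAPDH and POLR2A.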

[14] = read-out: Intercellular Adhesion Molecule 1 (ICAM1), ICAM1 (gene 3383); test: LTEA_HepaRG_ICAM1: Life Technologies and Expression Analysis (LTEA) Assay for Intercellular Adhesion Molecule 1 (ICAM1) using HepaRG (AID 2283507)
Summary of the method: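 HepaRG, 48 h exposure, 8-pt half-log series from 100 uM, 0.5% DMSO vehicle, duplicates. Readout: TaqMan qRT-PCR mRNA, housekeeping-normalized (ACTB/GAPDH/POLR2A). Bidirectional curve fit vs DMSO baseline.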

[15] = read-out: Insulin-like growth factor-binding protein 1 (IGFBP1), IGFBP1 (gene 3484); test: LTEA_HepaRG_IGFBP1: Life Technologies and Expression Analysis (LTEA) Assay for Insulin-like growth factor-binding protein 1 (IGFBP1) using HepaRG (AID 2283508)
Summary of the method: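 qRT-PCR mRNA read-out (TaqMan, Fluidigm array), normalised to three housekeeping genes; HepaRG cells, 48 h exposure, 8-pt half-log series from 100 uM, 0.5% DMSO vehicle; bidirectional curve fit vs DMSO baseline.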

[16] = read-out: Interleukin 6 (IL6), IL6 (gene 3569); test: LTEA_HepaRG_IL6: Life Technologies and Expression Analysis (LTEA) Assay for Interleukin 6 (IL6) using HepaRG (AID 2283509)
Summary of the method: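 HepaRG, ~100,000 cells/well, 48 h pre-culture; serum-free induction medium; cmpd 8-pt half-log from 100 uM, 0.5% DMSO, duplicate, 48 h. Lysis in RLT, TaqMan qRT-PCR; gain or loss vs DMSO.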

[17] = read-out: Interleukin 6 Receptor (IL6R), IL6R (gene 3570); test: LTEA_HepaRG_IL6R: Life Technologies and Expression Analysis (LTEA) Assay for Interleukin 6 Receptor (IL6R) using HepaRG (AID 2283510)
Summary of the method: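 Differentiated HepaRG cells, plated 48 h, then exposed in duplicate for 48 h in serum-free induction medium to 8 half-log concentrations (top 100 uM, 0.5% DMSO). IL6R mRNA measured by TaqMan qRT-PCR, normalized to ACTB/GAPDH/POLR2A; bidirectional fit vs DMSO.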

[18] = read-out: Glutamate-cysteine ligase regulatory (GCLM), GCLM (gene 2730); test: LTEA_HepaRG_GCLM: Life Technologies and Expression Analysis (LTEA) Assay for Glutamate-cysteine ligase regulatory (GCLM) using HepaRG (AID 2283500)
Summary of the method: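 Differentiated HepaRG cells exposed 48 h in serum-free induction medium to eight half-log concentrations up to 100 uM (0.5% DMSO). GCLM mRNA by TaqMan qRT-PCR, normalized to ACTB, GAPDH and POLR2A; bidirectional fit versus DMSO.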

Measured: AC50

Chain of Cytochrome P450 3A7 (Homo sapiens) (P24462 whole entry, looked up): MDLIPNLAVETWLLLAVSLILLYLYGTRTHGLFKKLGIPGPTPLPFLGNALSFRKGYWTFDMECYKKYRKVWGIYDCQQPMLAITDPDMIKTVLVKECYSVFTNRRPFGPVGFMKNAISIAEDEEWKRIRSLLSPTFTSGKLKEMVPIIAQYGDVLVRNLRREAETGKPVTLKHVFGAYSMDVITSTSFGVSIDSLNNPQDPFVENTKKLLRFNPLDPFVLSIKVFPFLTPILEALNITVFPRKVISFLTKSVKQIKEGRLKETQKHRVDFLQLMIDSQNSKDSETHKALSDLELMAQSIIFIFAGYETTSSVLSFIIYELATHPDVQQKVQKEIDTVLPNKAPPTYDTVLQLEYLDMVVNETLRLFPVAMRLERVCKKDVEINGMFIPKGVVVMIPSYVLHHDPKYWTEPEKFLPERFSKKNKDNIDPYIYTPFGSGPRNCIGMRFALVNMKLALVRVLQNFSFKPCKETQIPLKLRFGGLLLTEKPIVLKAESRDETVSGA
Chain of Hypoxia-inducible factor 1-alpha (Homo sapiens) (Q16665 whole entry, looked up): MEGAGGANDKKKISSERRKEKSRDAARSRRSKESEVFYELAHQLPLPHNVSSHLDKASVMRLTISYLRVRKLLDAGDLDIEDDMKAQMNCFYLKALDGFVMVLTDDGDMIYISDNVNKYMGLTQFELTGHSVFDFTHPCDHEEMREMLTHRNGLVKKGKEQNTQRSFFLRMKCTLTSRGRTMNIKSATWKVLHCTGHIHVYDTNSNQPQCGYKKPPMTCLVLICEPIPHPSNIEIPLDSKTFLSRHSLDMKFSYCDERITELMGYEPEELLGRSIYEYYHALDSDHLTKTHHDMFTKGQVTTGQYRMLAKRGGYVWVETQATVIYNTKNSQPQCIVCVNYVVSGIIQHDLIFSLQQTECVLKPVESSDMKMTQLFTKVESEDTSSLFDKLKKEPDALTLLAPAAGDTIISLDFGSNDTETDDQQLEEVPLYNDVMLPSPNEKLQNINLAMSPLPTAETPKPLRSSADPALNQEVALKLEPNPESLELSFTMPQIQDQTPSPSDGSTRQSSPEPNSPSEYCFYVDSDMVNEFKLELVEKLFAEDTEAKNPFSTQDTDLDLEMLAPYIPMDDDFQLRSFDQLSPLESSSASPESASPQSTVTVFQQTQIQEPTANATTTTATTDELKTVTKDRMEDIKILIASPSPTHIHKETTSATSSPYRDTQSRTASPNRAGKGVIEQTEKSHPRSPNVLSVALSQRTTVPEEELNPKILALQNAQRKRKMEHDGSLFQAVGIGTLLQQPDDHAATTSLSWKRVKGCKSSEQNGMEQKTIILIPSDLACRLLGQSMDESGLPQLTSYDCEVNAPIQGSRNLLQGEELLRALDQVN

Cc1ccc2oc(CN(Cc3ccccc3)C(=O)Nc3c(F)cc(F)cc3F)c(-c3ccc(Cl)cc3)c2c1
active: [2] 11.1 µM | [3] 13 µM | [4] 44.2 µM | [5] 5.31 µM | [6] 44.2 µM | [8] 77.2 µM | [12] 44.2 µM | [13] 30.2 µM | [15] 70.8 µM
not listed: [18]
inactive: all other assays above

O=c1ccc2ccccc2o1
active: [3] 36.8 µM
not listed: [17] | [18]
inactive: all other assays above

CCO[Si](CCCNC(N)=O)(OCC)OCC
not listed: [18]
inactive: all other assays above

C[C@]12CC[C@@H]3c4ccc(O)cc4CC[C@H]3[C@@H]1CC[C@H]2O
active: [3] 74.3 µM | [4] 76 µM | [10] 12.5 µM | [12] 82.2 µM | [13] 50 µM
not listed: [2] | [11] | [17]
inactive: all other assays above

CCCOC(=O)c1cc(O)c(O)c(O)c1
active: [3] 30.1 µM | [4] 4.41 µM | [5] 17.9 µM | [12] 50 µM | [13] 11.4 µM
not listed: [1] | [14] | [18]
inactive: all other assays above

CCCCCCCCOC(=O)c1cc(O)c(O)c(O)c1
active: [16] 50 µM
not listed: [17] | [18]
inactive: all other assays above
